The subject of test [1] is Vero E6 infected with SARS-CoV-2. As to the kind of experiment: morphology score (similarity to uninfected cells); higher = more like uninfected cells. The note with it: 24 h.
For test [2] the test system is unchanged. As to the kind of experiment: SARS-CoV-2 infection rate relative to infected DMSO; higher = more infection, active = 60 or less. The note with it: 24 h.

In test [1], `Cc1cc(C)cc(C(=O)O[C@H]2C[C@H]3CC[C@@H](C2)N3C)c1` [tropanyl-3,5-dimethylbenzoate] (10 µM) yielded a morphology score of 0.23. Also, the SARS-CoV-2 infection rate in test [2] was 90% (inactive).

In test [1], `CCCn1c(=O)c(C)cn2nc(N)nc12` (10 µM) returned a morphology score of 0.276. Besides, the SARS-CoV-2 infection rate in test [2] was 96.5% (inactive).

`C[C@]12CCC(=O)C=C1CC[C@@H]1[C@@H]2[C@@H](O)C[C@@]2(C)[C@H]1CC[C@]2(O)C(=O)CO` [hydrocortisone] (10 µM) showed a morphology score in test [1] of -0.144. In addition, the SARS-CoV-2 infection rate in test [2] is 122% (inactive).

`CC1(C)S[C@@H]2[C@H](NC(=O)COc3ccccc3)C(=O)N2[C@H]1C(=O)O` [penicillin-v-potassium] (10 µM) had a morphology score in test [1] of -0.0155. The SARS-CoV-2 infection rate in test [2] was 116% (inactive).

Regarding `O=C1NC(=O)C(c2ccccc2)(c2ccccc2)N1` [phenytoin] (10 µM), in test [1], the morphology score worked out at 0.168. Further, the SARS-CoV-2 infection rate in test [2] is 97% (inactive).

On to `CN1CCN(C(=O)O[C@H]2c3nccnc3C(=O)N2c2ccc(Cl)cn2)CC1` (10 µM), for which, in test [1], the morphology score is -0.0495. The SARS-CoV-2 infection rate in test [2] was 108% (inactive).

Turning to `O=C(Nc1cccc2cccnc12)c1ccc(N2C(=O)[C@@H]3[C@H](C2=O)[C@@H]2C=C[C@H]3C2)cc1` [endo-IWR-1] (10 µM), the morphology score in test [1] is -0.0752. For the same molecule, the SARS-CoV-2 infection rate in test [2] was 98.5% (inactive).

Turning to `C[C@@H]1Cc2c([nH]c3ccccc23)[C@@H](c2c(F)cc(/C=C/C(=O)O)cc2F)N1CC(C)(C)F` (10 µM), in test [1], the morphology score was -0.0686. For the same molecule, in test [2], the SARS-CoV-2 infection rate was 105% (inactive).

For the molecule `CC(=O)c1cnc2ccc(-c3cc(Cl)c(O)c(Cl)c3)nc2c1N[C@H]1CC[C@H](CN(C)C)CC1` (0.833333 µM), the morphology score in test [1] stood at 0.294. In addition, in test [2], the SARS-CoV-2 infection rate is 96% (inactive).

With `Cc1cc(CC(=O)O)n(C)c1C(=O)c1ccc(Cl)cc1` [zomepirac] (10 µM), the morphology score in test [1] was determined as 0.117. For the same molecule, the SARS-CoV-2 infection rate in test [2] was 104% (inactive).

`O=C1CC2(CCCC2)CC(=O)N1CCCCNC[C@H]1COc2ccccc2O1` (racemic) (10 µM) yielded a morphology score in test [1] of -0.0862. The SARS-CoV-2 infection rate in test [2] is 108% (inactive).

As to `O=C(CC12CC3CC(CC(C3)C1)C2)Nc1cccc2nc(NCCNCCO)ccc12` (10 µM), the morphology score in test [1] is -0.132. In test [2], the SARS-CoV-2 infection rate was 116% (inactive).

`Cn1c(=O)c2c(ncn2CC(O)CO)n(C)c1=O` (stereo not given) [dyphylline] (10 µM) gave a morphology score in test [1] of 0.0342. The SARS-CoV-2 infection rate in test [2] is 96% (inactive).

For the molecule `Cc1cccc(NC(=O)CN2CCC(c3ccccn3)CC2)c1` (10 µM), the morphology score in test [1] was -0.0959. In addition, in test [2], the SARS-CoV-2 infection rate was 108% (inactive).

In the case of `c1cnc2cc3c(cc2n1)[C@@H]1CNC[C@H]3C1` [varenicline] (10 µM), the morphology score in test [1] is -0.0409. Further, the SARS-CoV-2 infection rate in test [2] is 101% (inactive).

In test [1], `CC(=O)Oc1ccccc1C(=O)Oc1cccc(CO[N+](=O)[O-])c1` (10 µM) yielded a morphology score of 0.178. Further, in test [2], the SARS-CoV-2 infection rate was 101% (inactive).

On to `COc1cc2c(Nc3ccc(NC(=O)c4ccccc4)cc3)ncnc2cc1OCCCN1CCOCC1` (10 µM), for which, in test [1], the morphology score was -0.13. Also, the SARS-CoV-2 infection rate in test [2] was 108% (inactive).

`COc1ccc(CNC(=O)c2sc3nc(C)cc(C)c3c2N)cc1` (10 µM) had a morphology score in test [1] of -0.0124. Also, the SARS-CoV-2 infection rate in test [2] was 104% (inactive).

In test [1], `Cc1cc(C(=O)O)sc1C(N)C(=O)O` (stereo not given) (10 µM) had a morphology score of -0.0491. Further, the SARS-CoV-2 infection rate in test [2] is 95% (inactive).

Take `CC(C)C(=O)SCCCCC[C@H](NC(=O)OC(C)(C)C)C(=O)NC12CC3CC(CC(C3)C1)C2` (10 µM): the morphology score in test [1] is -0.113. Further, in test [2], the SARS-CoV-2 infection rate was 97% (inactive).

The molecule `O=C(O)c1cc(=O)[nH]c(=O)[nH]1` [orotic-acid] (10 µM) returned a morphology score in test [1] of 0.104. For the same molecule, the SARS-CoV-2 infection rate in test [2] is 104% (inactive).

As for `C=C(NC(=O)C(=C)NC(=O)c1csc(C2=N[C@@H]3c4csc(n4)[C@H]4NC(=O)c5csc(n5)[C@H]([C@](C)(O)[C@@H](C)O)NC(=O)[C@H]5CSC(=N5)/C(=C/C)NC(=O)[C@H]([C@@H](C)O)NC(=O)c5csc(n5)[C@]3(CC2)NC(=O)[C@H](C)NC(=O)C(=C)NC(=O)[C@H](C)NC(=O)[C@H]([C@@H](C)CC)N[C@@H]2C=Cc3c([C@H](C)O)cc(nc3[C@H]2O)C(=O)O[C@@H]4C)n1)C(N)=O` [thiostrepton] (10 µM), the morphology score in test [1] was 0.148. Moreover, the SARS-CoV-2 infection rate in test [2] was 92.5% (inactive).

Take `O=C(N[C@H]1CN2CCC1CC2)c1ccc2c(c1)OCCO2` (10 µM): in test [1], the morphology score was -0.0253. Also, in test [2], the SARS-CoV-2 infection rate is 100% (inactive).

In test [1], `CC(C)(C)C(=O)Oc1ccc(S(=O)(=O)Nc2ccccc2C(=O)NCC(=O)O)cc1` [sivelestat] (10 µM) returned a morphology score of 0.168. In addition, the SARS-CoV-2 infection rate in test [2] was 95% (inactive).

The molecule `O=C(O)C[C@H](O)C(=O)O` [malic-acid] (10 µM) returned a morphology score in test [1] of -0.0659. The SARS-CoV-2 infection rate in test [2] was 104% (inactive).

In test [1], `CCC(=O)OCC(=O)[C@@]1(OC(=O)CC)[C@@H](C)C[C@H]2[C@@H]3CCC4=CC(=O)C=C[C@]4(C)[C@@]3(Cl)[C@@H](O)C[C@@]21C` [beclomethasone-dipropionate] (10 µM) yielded a morphology score of 0.126. Also, the SARS-CoV-2 infection rate in test [2] is 105% (inactive).

Regarding `CC(=O)N(C)c1cc(-c2ccnc3c(C(=O)c4cccs4)cnn23)ccc1F` [lorediplon] (10 µM), in test [1], the morphology score was -0.126. Besides, the SARS-CoV-2 infection rate in test [2] is 112% (inactive).

Turning to `CNC(=O)c1ccc(Nc2ncc(C(F)(F)F)c(NCc3nccnc3N(C)S(C)(=O)=O)n2)cc1` [defactinib] (0.833333 µM), the morphology score in test [1] worked out at 0.0478. Moreover, the SARS-CoV-2 infection rate in test [2] is 100% (inactive).

Take `CC(C)(C)c1cc(C=C(C#N)C#N)cc(C(C)(C)C)c1O` [tyrphostin-A9] (0.833333 µM): the morphology score in test [1] came to 0.116. For the same molecule, in test [2], the SARS-CoV-2 infection rate is 80.5% (inactive).

The molecule `NS(=O)(=O)c1cccc2c1c([N+](=O)[O-])cc1nc(O)c(O)nc12` (10 µM) registered a morphology score in test [1] of -0.0523. The SARS-CoV-2 infection rate in test [2] is 104% (inactive).

For the origin of these results see the supplement of paper PMC13380429.
